Screens deposited in PubChem BioAssay by National Center for Advancing Translational Sciences (NCATS).
An excerpt weighted towards active compounds, which were near 2.5% of everything screened.
Anesthetic bind = qHTS Assay for Identification of Novel General Anesthetics; Ferritin light chain (Equus caballus), P02791; apoferritin/1-aminoanthracene competitive binding, fluorescence; Potency, µM (doses to about 77.5 µM), inactives show top-dose activity change, negative = displacement, usual class: inhibitors; actives 0.074% (n = 350,000); AID 485281, 2010; further: potency means the concentration at half of the fitted maximal effect; on the % scale 0 is the no-effect control and ±100 the full control effect; nearly all actives have a fitted effect of over 20% in size
Target sequence (P02791 2-175 limits assumed): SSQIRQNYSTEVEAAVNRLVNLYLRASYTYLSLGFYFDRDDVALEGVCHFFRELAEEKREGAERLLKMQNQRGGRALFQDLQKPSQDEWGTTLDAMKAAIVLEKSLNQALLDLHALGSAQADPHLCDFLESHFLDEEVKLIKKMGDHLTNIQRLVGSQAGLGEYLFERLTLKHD
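Horse-spleen apoferritin (10 uM) was mixed with 50% saturated 1-aminoanthracene in PBS, exposed to compounds for 10 min at room temperature, and read for fluorescence (ex 380 nm, em 535 nm). Competitive displacement was fitted with a four-parameter Hill equation.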
TrxR1 substrate = qHTS Assay for Substrates of Mammalian Selenoprotein Thioredoxin Reductase 1 (TrxR1): qHTS; Thioredoxin reductase 1, cytoplasmic (Rattus norvegicus), O89049; purified TrxR1 substrate turnover, NADPH consumption readout; Potency, µM (top dose mostly 114 µM), for the others: at the top dose activity change, negative = substrate turnover; actives 0.01% (n = 390,000); AID 588456, 2011; further: potency means the concentration at half of the fitted maximal effect; on the % scale 0 is the no-effect control and ±100 the full control effect; nearly all actives have a fitted effect of over 50% in size
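Rat TrxR1, dispensed at 90 nM, was prereduced with 400 uM NADPH (final) for 5 min at ~22 deg C, then incubated with compound 15 min before 400 uM selenite. A first-read NADPH fluorescence drop versus no-compound background flagged substrates.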
ClpP mod = qHTS Assay for Activators of ClpP; ATP-dependent Clp protease proteolytic subunit (Bacillus subtilis (strain 168)), P80244; purified B. subtilis ClpP, FRET peptide cleavage, 20 min; Potency, µM (doses to about 57.5 µM), inactives show at the top dose activity change, negative = active; actives 1.9% (n = 340,000); AID 651965, 2013; active means well fitted falling curve with a large enough effect; inconclusive means small, poorly fitted or top-dose-only effect; inactive means no such curve, though single readings can be large or run the other way; further: potency means the concentration at half of the fitted maximal effect; the source files actives as falling curves though it sought activators and does not explain the sign; nearly all actives have a fitted effect of over 65% in size
Target sequence (P80244 whole entry, looked up): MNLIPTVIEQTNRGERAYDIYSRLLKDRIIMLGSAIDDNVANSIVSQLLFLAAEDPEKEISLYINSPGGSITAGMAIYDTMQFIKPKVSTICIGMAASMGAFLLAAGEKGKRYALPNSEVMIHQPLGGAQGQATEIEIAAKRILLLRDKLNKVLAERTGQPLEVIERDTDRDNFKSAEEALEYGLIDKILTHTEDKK
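Purified B. subtilis ClpP, 10 microg/mL final in Tris/HCl pH8 with KCl, BSA, glycerol and Tween-20, cleaved an Abz/nitrotyrosine-quenched decapeptide. Fluorescence (ex 320, em 430) was read at 0 and 20 min at room temperature. Delta was normalized to 5.8 microM ADEP and DMSO/no-enzyme controls.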
rTrxR1 inhibitor = qHTS Assay for Inhibitors of Mammalian Selenoprotein Thioredoxin Reductase 1 (TrxR1): qHTS | Thioredoxin reductase 1, cytoplasmic (Rattus norvegicus), O89049 | recombinant rTrxR1, NADPH fluorescence consumption, selenite substrate | Potency, µM (top dose mostly 114 µM), for the others: top-dose activity change, negative = inhibition, hits mostly inhibitors | actives 1% (n = 390,000); further: potency means the concentration at half of the fitted maximal effect; on the % scale 0 is the no-effect control and ±100 the full control effect; nearly all actives have a fitted effect of over 65% in size
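Rat TrxR1 (90 nM in the dispensed reagent) was pre-reduced with 400 uM NADPH for 5 min at room temperature, then incubated with compound for 15 min. After 400 uM selenite was added, NADPH fluorescence (Ex 340/Em 450 nm) was followed for 8 min.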
miR-21 reporter = qHTS Assay for Modulators of miRNAs and/orActivators of miR-21. HeLa miR-21 FLuc reporter, luciferase, 48 h. Potency, µM (titrated, usually from 38.3 µM), for the others: at the top dose activity change, positive = activation, hits mostly activators. 340,000 tested, under 10 active;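 further: % of control where 0% means no effect; miR-21 action dims this reporter so a rising signal means less miR-21 action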
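HeLa cells stably expressing CMV-driven firefly luciferase with a downstream miR-21 binding sequence, endogenously expressing miR-21, were treated with titrations (up to about 40uM final) for 48 hours at 37 degree Celsius. Luciferase luminescence was read after lysis.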
* marks the source's active call; other numbers are inactive results; i = inactive; u = inconclusive; x = no result given; ! = a repeat was not active; [ ] = another dose, or the depositor's remark. Unless noted, the call rests on the fitted dose curve; in most records, active means well fitted curve in the direction sought with a large enough effect; inconclusive means small, poorly fitted or top-dose-only effect, or another doubt; inactive means no such curve, though single readings can be large; an effect the other way counts as inactive or inconclusive.

SMILES	Anesthetic bind	TrxR1 substrate	ClpP mod	rTrxR1 inhibitor	miR-21 reporter
COC(=O)C1=CN(C(C)C)C=C(C(=O)OC)C1c1cccc(OC)c1	668.2%	603.3%	30.8%	-35.9%	-0.8%
COc1ccccc1CNC(=O)c1ccc(-c2nc(CS(=O)c3ccc(C)cc3)c(C)o2)cc1 (stereo not drawn)	55.6%	-3.5%	-12.7%	u	-7.6%
Cc1ccc(Cl)cc1NC(=O)Cn1c(=O)n(Cc2ccc(C(=O)NCc3ccc4c(c3)OCO4)cc2)c(=O)c2ccccc21	1.1%	2.9%	11.2µM*	32.1%	-29.7%
NS(=O)(=O)c1ccc(CCNC(=O)C2CCCCN2S(=O)(=O)c2ccccc2)cc1 (stereo not drawn)	-7.8%	6.5%	0.1%	13.8%	-3.7%
O=C(CN1CCC2(CC1)OCCO2)c1ccc2cc[nH]c2c1	-1.0%	25.8%	31.6µM*	-21.2%	-12.8%
Cc1[nH]c2ccccc2c1C(c1ccccn1)c1c(C)[nH]c2ccccc12	-7.0%	-2.4%	1.0%	39.8µM*	-4.8%
CCCCc1cc(=O)oc2c(CN(CC)CC)c(O)c(Cl)cc12	i	i	11.1%	u	0.0%
COC(=O)c1ccccc1NC(=O)c1cc2sccc2n1C	3.8%	3.3%	31.6µM*	-11.9%	-0.5%
Cc1nc2ccccc2c(=O)n1C1CCCCCC1	-16.1%	9.6%[57.1 µM]	25.1µM*	17.4%[57.1 µM]	-21.5%
Cc1ccc(S(=O)(=O)c2nnn3c2nc(NCc2ccc(F)cc2)c2sccc23)cc1C	u	17.6%	28.2µM*	35.6%	-11.4%
Cc1ccc(C(=O)OC(C)C(=O)NC2CCCCC2)cc1S(=O)(=O)N1CCCCC1 (stereo not drawn)	x	2.2%	-1.0%	18.7%	x
Cc1nc2ccc(NC(=S)N3CCN(c4ccccn4)CC3)cc2nc1C	6.5%	3.9%	-4.7%	-19.3%	-9.4%
CCOc1cc(S(=O)(=O)NCCc2ccccc2C)c(OCC)cc1-n1cnnn1	-0.2%	46.7%[57.1 µM]	31.6µM*	-8.9%[57.1 µM]	-12.0%
NC(N)=NS(=O)(=O)c1ccc(NC(=S)NC(=O)c2ccccc2)cc1	-6.7%	-11.2%	0.6%	50.1µM*	-8.3%
COc1cc(CN2CCNC(=O)C2CC(=O)N2CCCN(C(C)=O)CC2)cc(OC)c1 (stereo not drawn)	-7.7%	-3.5%	15.8µM*	u	-0.9%
COc1ccc(OC)c(NCc2nnc(-c3ccccc3)o2)c1	-16.2%	6.8%	x	37.8%	-17.4%
Cc1ccc(C(=O)/C=C/C(=O)c2ccc(C)cc2)cc1	-10.2%	2.0%[57.1 µM]	x	3.16µM*	0.0%
COc1cc(-c2noc(C)c2C#Cc2ccc(N)cc2)cc(OC)c1OC	-8.8%	0.2%	-1.8%	1.7%	2.4%
COc1ccc(CCNC(=O)CS(=O)Cc2nc(-c3cccs3)oc2C)cc1OC (stereo not drawn)	-11.4%	2.6%	-3.5%	39.8µM*	-4.2%
CC1CCN(C(=O)Nc2ccc3nc(-c4ccco4)c(-c4ccco4)nc3c2)CC1	x	-15.1%	-4.2%	3.98µM*	x
CC(C)c1cc(NCCN2CCOCC2)n2c(nc3ccccc32)c1C#N	x	5.1%	-5.1%	33.1%	x
O=C(CSC1=Nc2ccccc2C2=NC(c3ccccc3)C(=O)N12)NC1CCCCC1 (stereo not drawn)	-10.5%	63.2%	11.2µM*	-19.1%	-10.0%
Cc1ccc(NC(=O)CCCn2c(=O)c3cccn3c3cccnc32)cc1C	-14.3%	8.4%	-7.1%	14.7%	-10.2%
Cc1ccc(S(=O)(=O)/N=C(\Sc2ccccc2)c2ccccc2)cc1	-21.9%	14.2%	0.3%	2.82µM*	0.0%
COc1cc2[nH]c3c(N4CCN(c5ccc(Cl)cc5)CC4)ncnc3c2cc1OC	-8.5%	35.6%	25.1µM*	23.1%	-4.5%
Cc1ccc(S(=O)(=O)N2CCC(C(=O)NCCCn3ccnc3)CC2)cc1	-3.6%	8.9%	15.8µM*	13.7%	-0.5%
CNC(C)C#Cc1c(-c2cc(OC)c(OC)c(OC)c2)noc1C (stereo not drawn)	-14.1%	6.9%	-0.7%	70.8µM*!	8.6%
